From PubChem BioAssay (NCI)
Compounds without any hit were thinned out: in the full panel of roughly 79,000, 15% have a hit. Activity calls are given as the source filed them. No stated cut-off is given here; in the data, active means growth inhibition above about 70%; inactive means the rest.

Assays:
[1] = NCI Yeast Anticancer Drug Screen. Data for the rad50 strain (AID 155);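 further: 0% = growth of vehicle-only cultures of the same strain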; details: S. cerevisiae rad50 strain growth inhibition; at 50.0 µM; hits give high values
Outline: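 Cells are treated with compound, grown, and their growth is then scored against vehicle-only cultures of the same repair-deficient yeast strain.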

[2] = NCI Yeast Anticancer Drug Screen. Data for the mec2-1 strain (AID 157); details: S. cerevisiae mec2-1 strain, at 50.0 µM, hits give high values
Outline: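 Mutant yeast (mec2-1) grown with compound; growth inhibition relative to vehicle control reported.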

[3] = NCI Yeast Anticancer Drug Screen. Data for the sgs1 mgt1 strain (AID 161);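 further: 0% = growth of cultures given vehicle only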; details: S. cerevisiae sgs1 mgt1 strain, at 50.0 µM, hits give high values
Outline: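 Percent growth inhibition was derived by comparing compound-exposed mutant yeast with vehicle-exposed cultures. The strain carries alterations in DNA damage repair.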

[4] = NCI Yeast Anticancer Drug Screen. Data for the cln2 rad14 strain (AID 165);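 further: 0% = growth equal to vehicle treated cultures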; details: S. cerevisiae cln2 rad14 strain, at 50.0 µM, hits give high values
Outline: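 Readout is yeast growth inhibition versus vehicle-treated controls, using a strain with cln2 and rad14 alterations exposed to compound.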

[5] = NCI Yeast Anticancer Drug Screen. Data for the bub3 strain (AID 167); details: S. cerevisiae bub3 mutant strain, at 50.0 µM, hits give high values
Outline: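 Part of a panel of yeast mutants defective in DNA damage repair or cell cycle regulation. Each strain is grown with compound, and inhibition is calculated relative to solvent-treated cultures.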

[6] = NCI Yeast Anticancer Drug Screen. Data for the mlh1 rad18 strain (AID 175); details: S. cerevisiae mlh1 rad18 strain growth inhibition; at 50.0 µM; hits give high values
Outline: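 Genetically defined yeast (DNA repair-deficient) exposed to compounds; growth inhibition determined relative to vehicle.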

Measured: growth inhibition

CC1COC(c2cc3c(cc2Cl)OCO3)O1 (stereo unspecified)
inactive: [1] -12.4% | [2] -2.4% | [3] -20.3% | [4] -10.9% | [5] -26.6% | [6] -0.4%

COc1cccc(C(=O)c2ccc(OC)cc2C(=O)O)c1
inactive: [1] 5.95% | [2] -10.2% | [3] -2.8% | [4] -31.9% | [5] 4.3% | [6] 0.85%

CCCCCCCCCCCCS(=O)(=O)N/N=C(\c1ccccc1Cl)N1CCOCC1
inactive: [1] 48.2% | [2] 33.5% | [3] 45.9% | [4] 48.2% | [5] 55.8% | [6] 51.2%

O=c1c2cc([N+](=O)[O-])ccc2c2ccc([N+](=O)[O-])cc2c(=O)n1-c1ccc2c(c1)Cc1ccccc1-2
inactive: [1] 21.5% | [2] -21% | [3] -19.2% | [4] -21.4% | [5] -8.35% | [6] -5%

O=C(NN1CCCCC1)NN1CCCCC1
inactive: [1] 5.35% | [2] -2.5% | [3] 8.6% | [4] 20.1% | [5] 24% | [6] 18.2%

CC(=O)Nc1ccc(/C=N/NC(=S)Nc2cccc3cccnc23)cc1
inactive: [1] -1.2% | [2] 17.9% | [3] -5% | [4] 10.5% | [5] 31.4% | [6] -4.45%

COc1ccccc1N=Nc1c(O)n(-c2ccccc2OC)c(=S)n(-c2ccc(I)cc2)c1=O
active: [1] 96% | [2] 96.2% | [3] 96% | [4] 92.8% | [5] 95.2% | [6] 96.7%

CCC(C)N(C(C)=O)C(C)CC (stereo unspecified)
inactive: [1] -4.15% | [2] -17.2% | [3] -13.4% | [4] 15.2% | [5] 2% | [6] 1.85%

O=C(O)CC1CCCCCC1
inactive: [1] 21.9% | [2] 8.25% | [3] 12.8% | [4] 12.9% | [5] 32.8% | [6] 12%

CC1=C(C(=O)NNC(=O)C[N+](C)(C)C)CC(C(=O)NNC(=O)C[N+](C)(C)C)=C(C)N1
inactive: [1] -12.4% | [2] -21.1% | [3] -10.9% | [4] -31.2% | [5] -13.2% | [6] -39.9%

CC(C)OC(=O)C(=O)Nc1cccc(Cl)c1
inactive: [1] -3.45% | [2] -14.1% | [3] -29.5% | [4] -65.8% | [5] -15.3% | [6] -2.5%

CCCCS(=O)(=O)CCC(N)C(=O)O (stereo unspecified)
inactive: [1] -3.45% | [2] -9.45% | [3] 2.6% | [4] -36.2% | [5] -4.75% | [6] -11.5%

NNC(=O)C(=O)NN
inactive: [1] -24% | [2] -16.4% | [3] -1.85% | [4] -27.7% | [5] -1.75% | [6] -20.6%

CN1C=C([N+](=O)[O-])C(N2CCOCC2)C1N1CCOCC1 (stereo unspecified)
inactive: [1] 3.1% | [2] 0.65% | [3] -3.5% | [4] 3.1% | [5] -26.6% | [6] 20.9%

COC(=O)c1cccc2c1Cc1cc(N)ccc1-2
inactive: [1] -7.9% | [2] -16.8% | [3] -19.6% | [4] -21.4% | [5] 9.7% | [6] -12.2%

Nc1cccc(CNC(=O)COc2ccc(Cl)c(Cl)c2)c1
active: [1] 84.7% | [3] 89.7% | [4] 77.2% | [5] 79.8% | [6] 82.8%
inactive: [2] 68.9%

CCCCOC(=O)C12CCCCC1O2 (stereo unspecified)
inactive: [1] -29.1% | [2] -29.9% | [3] -12.8% | [4] 2.55% | [5] -29.1% | [6] -0.55%

O=c1c(SCc2ccc(Cl)c(Cl)c2)c(SCc2ccc(Cl)c(Cl)c2)cnn1-c1ccccc1
inactive: [1] -8.5% | [2] -11.5% | [3] -6.05% | [4] -1.6% | [5] -13.4% | [6] 15.3%

CCCCC1c2c([nH]c3ccccc23)C2C(=O)N(c3ccc(OC)cc3)C(=O)C2C1CCC (stereo unspecified)
inactive: [1] 9.75% | [2] -19.5% | [3] -14.6% | [4] -27.5% | [5] 1.6% | [6] -5.6%

COc1cc(C2C3=C(COC3=O)OC(C)(C)Oc3cc4c(cc32)OCO4)cc(OC)c1OC (stereo unspecified)
inactive: [1] 4.95% | [2] -11.8% | [3] 14.8% | [4] 52.9% | [5] -8.8% | [6] 22%

Cc1cc(C)c(NC(=O)Nc2ccc(C(Cl)(Cl)Cl)cc2)c(C)c1
inactive: [1] 4.9% | [2] 11.5% | [3] 8.8% | [4] 7% | [5] 2.9% | [6] 2.8%

O=C(/C=C\c1ccccc1)OCc1ccccc1CN1CCCCC1
inactive: [1] 15.7% | [2] 11.7% | [3] 17.2% | [4] 14.6% | [5] 10.4% | [6] 12.8%

CCOC(=O)NNC(C)(C)C
inactive: [1] 4.15% | [2] 4.35% | [3] 4.5% | [4] 21.8% | [5] -9% | [6] -3.7%

CC(O)c1ccc(C(O)/C(=N\NC(=O)c2ccncc2)c2nc3ccc([N+](=O)[O-])cc3[nH]c2=O)cc1 (stereo unspecified)
inactive: [1] -5.95% | [2] -10.2% | [3] 15.2% | [4] -60.7% | [5] -5.1% | [6] -2.25%

CN(C)C(=O)Sc1ccc(O)cc1
inactive: [1] 5.05% | [2] -21.6% | [3] -4.65% | [4] -28.3% | [5] 12.9% | [6] -2.8%

CC(C)=NNc1snnc1C(N)=O
inactive: [1] 13.2% | [2] 26.9% | [3] 13.3% | [4] -2% | [5] -13.2% | [6] 28.4%

CCOc1ccc(Nc2nc(N)nc(N)c2N)cc1
inactive: [1] 2.85% | [2] 10.8% | [3] -8.95% | [4] -13.7% | [5] -20.4% | [6] 3.8%

CC1CCCC(=O)CCC1
inactive: [1] 2.9% | [2] -4.6% | [3] -9.05% | [4] 7.15% | [5] 10.8% | [6] 2.55%

CC1=NN(c2ccccc2)C(N)C1 (stereo unspecified)
inactive: [1] 17.7% | [2] 17.7% | [3] 23.3% | [4] 11.5% | [5] 25.4% | [6] 13.2%

CC1(C)CC(=O)C2=C(SC3=C(C2)C(=O)CC(C)(C)S3)S1
inactive: [1] -5.75% | [2] -2.5% | [3] 2.8% | [4] -7.25% | [5] -9.85% | [6] -3.3%

N#Cc1nc(NC(=O)c2ccccc2C(=O)O)c(C#N)[nH]1
inactive: [1] 1.5% | [2] 14.1% | [3] -20.8% | [4] 4.95% | [5] -8.85% | [6] -29.3%

COc1ccc(CSC(=S)Nc2cc(C)c(C)cc2Br)cc1
active: [1] 96.3% | [2] 97.5% | [3] 97.7% | [4] 97.6% | [5] 96.8% | [6] 96.8%

O=[N+]([O-])c1ccc(N=Cc2ccccc2)cc1
inactive: [1] 1.95% | [2] -30.6% | [3] 12.9% | [4] 3.75% | [5] 16.5% | [6] 5.8%

CNC(=S)NNC1=NCCCCN1
inactive: [1] -41.2% | [2] -20% | [3] -16.1% | [4] 3.9% | [5] 2.1% | [6] -16.1%

CCN(c1ccccc1)S(=O)(=O)c1ccccc1N
inactive: [1] -0.75% | [2] -13.2% | [3] 10.7% | [4] 14.4% | [5] -3.6% | [6] -0.4%

CC(=O)c1cccc(F)c1C(C)c1ccc2ccccc2c1 (stereo unspecified)
inactive: [1] -3.85% | [2] 0.6% | [3] -8.8% | [4] 3.35% | [5] 15.4% | [6] 1.65%

O=S1(=O)CC2C3CC(Oc4ccccc4)C(C3)C2C1 (stereo unspecified)
inactive: [1] -9.85% | [2] -6.35% | [3] -4.2% | [4] -20.9% | [5] -26.6% | [6] -6.5%

C(#CC[P+](c1ccccc1)(c1ccccc1)c1ccccc1)C[P+](c1ccccc1)(c1ccccc1)c1ccccc1
inactive: [1] -24.1% | [2] -16.4% | [3] 0.2% | [4] 3.55% | [5] -5.4% | [6] -10.4%

COC1(C)CNCC(C)(C)NC(=O)C(C)(OC)CNCC(C)(C)NC1=O (stereo unspecified)
inactive: [1] -10.9% | [2] 2.1% | [3] -20.7% | [4] -17% | [5] -32.5% | [6] -19.6%

COc1ccc2c(c1)C(N)=C(c1ccccc1OC)C2=O
inactive: [1] -8.45% | [2] 3.9% | [3] 4.95% | [4] -8.15% | [5] -7.4% | [6] -38.5%

CC(C)OC1(c2ccccc2)c2cccc3cccc(c23)C1(O)c1ccccc1 (stereo unspecified)
inactive: [1] 18.2% | [2] -3.6% | [3] 22.8% | [4] 7.7% | [5] 3.35% | [6] 6.75%
